From PubChem
Only some compounds are listed: those with a hit (about 3.5% of all), similar ones and a draw of the others.
TEAD-YAP inh – TEAD-YAP interaction inhibition; HEK-TIYL cells, TEAD-Gal4/YAP UAS-luciferase luminescence; inhibition, % at 9.12 µM; actives 1.4% (n = 640,000); AID 1259422; in the data active = inhibition above about 32%;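 also: 0% = median of test compound wells and 100% = reference inhibitor wells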
FBW7 act – activators of human E3 ligase FBW7; Q969H0; AlphaScreen FBW7–phospho-cyclin E peptide binding, activator screen; normalized activity (activation), % at 26.1 µM; actives 0.13% (n = 650,000); AID 1259310; in the data active = normalized activity above about 1.9%;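 also: purified mutant Fbw7 with reduced substrate affinity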
MITF inh – human MITF inhibition, primary screen | O75030 | AlphaScreen MITF homodimerization, bead proximity signal | inhibition, % at 2.6 µM | actives 0.91% (n = 650,000); in the data active = inhibition above about 50%;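 also: 0% = vehicle wells with protein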
Target sequence (O75030 whole entry, looked up): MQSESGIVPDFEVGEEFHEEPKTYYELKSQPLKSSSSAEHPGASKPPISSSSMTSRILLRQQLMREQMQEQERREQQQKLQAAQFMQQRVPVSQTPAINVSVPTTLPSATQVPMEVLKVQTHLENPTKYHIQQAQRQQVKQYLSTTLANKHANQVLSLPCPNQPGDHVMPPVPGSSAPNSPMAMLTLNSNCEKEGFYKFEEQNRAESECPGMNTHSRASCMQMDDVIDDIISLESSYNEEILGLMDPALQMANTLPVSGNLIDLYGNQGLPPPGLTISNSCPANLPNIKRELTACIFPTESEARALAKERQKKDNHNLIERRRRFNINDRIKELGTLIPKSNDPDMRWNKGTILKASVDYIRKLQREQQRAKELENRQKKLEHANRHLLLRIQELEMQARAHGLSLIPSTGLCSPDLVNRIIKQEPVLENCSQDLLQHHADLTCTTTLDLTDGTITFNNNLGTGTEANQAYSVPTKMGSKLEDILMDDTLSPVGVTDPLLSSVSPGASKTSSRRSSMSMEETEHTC
GPR151 activ – human GPR151 activation; actives 1% (n = 650,000); AID 1508602; PathHunter beta-arrestin GPR151 cells, luminescence; activation, % at 11.2 µM; in the data active = activation above about 4.9%;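 also: 0% = median of compound wells and 100% = cells with positive control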
The depositor's hits bear a star; ! = not confirmed by another sample.

SMILES	TEAD-YAP inh	FBW7 act	MITF inh	GPR151 activ
Cc1sc2ncnc(NC(C)c3ccc(-n4ccnc4)cc3)c2c1C (stereo not given)	47*	0	5	1
CC(C(=O)Nc1ncn[nH]1)c1ccc([N+](=O)[O-])cc1 (stereo not given)	12	-1	8	-1
CCN1CCN(C(=O)CCCOc2ccccc2)CC1	43*	0	-1	0
Cc1ccc(C(=O)N/N=C/c2c(O)ccc3ccccc23)cn1	80*	0	55*	-1
COc1ccc(/C(C)=N/NC(=O)c2cccc(F)c2)cc1OC	-12	0	-9	-1
CC(C)c1ccc(Nc2nc(CC(=O)O)cs2)cc1	-20	0	-4	1
CN(C)S(=O)(=O)c1ccc(C(=O)Nc2ccc(-c3nc4ccccc4[nH]3)cc2)cc1	-41	5.0*	-31	1
COc1ccc(-c2cnc(NCc3cnc(C)cn3)nc2)cc1	46*	1	9	-2
COc1ccc(N=Cc2sc3ccccc3c2O)cc1	85*	0	-9	-10
CCCCC(=O)NC(c1ccc(OC)cc1)c1ccc2cccnc2c1O (stereo not given)	80*	-2	41	0
Cc1cc(C)cc(OCC(=O)Nc2ccc(NC(=O)c3cccs3)cc2)c1	-8	2.2*	-11	0
CCc1c(C)sc(NC(=O)c2ccccc2OC)c1C(=O)OC	-7	0	-16	0
COc1ccc2cc3c(N)nn(C(=O)Cc4ccccc4OC)c3nc2c1	33*	0	21	-1
COc1cccc(C(=O)Nc2ccc(Nc3cc(-n4cccn4)ncn3)cc2)c1	68*	0	-6	1
CC(C)N(CCNc1nc(Nc2nc3ccccc3n2C)nc2c1ncn2C(C)C)C(C)C	43*	0	-7	0
CCOC(=O)c1ccccc1Nc1cn(C(C)=O)c2ccccc12	52*	0	14	0
C=CCN(c1ccccc1)S(=O)(=O)c1ccc(F)c(C(=O)Nc2ccccc2C(F)(F)F)c1	3	0	4	0
Cc1cc(Cl)ccc1OCC(=O)NC(C)(C)CO	-15	0	1	1
FC(F)(F)c1cccc(CNc2ccnc(Nc3ccc(N4CCOCC4)cc3)n2)c1	64*	0	25	-2
CC(=O)c1cccc(NC(=O)c2sc3nc(-c4cccc([N+](=O)[O-])c4)cn3c2C)c1	-2	0	-5	-1
COc1cc(C(=O)N2N=C(C)CC2(O)C(F)(F)F)ccc1O (stereo not given)	-15	0	0	0
O=C(c1cc(-c2ccc(O)cc2)on1)N1CCCCC1	45*	0	4	-1
Cc1ccc(NC(=O)C2C3C=CC4(O3)C2C(=O)N(C2CCC(C)CC2)C4C(=O)NC2CCCC(C)C2C)cc1Cl (stereo not given)	4	0	5	1
Cc1ccc(-n2c(-c3ccccc3)c[n+]3c2CCCCC3)cc1	59*	0	13	-1
Fc1ccc2[nH]c3c(N4CCCCC4)ncnc3c2c1	28	0	-5	0
SMILES	TEAD-YAP inh	FBW7 act	MITF inh	GPR151 activ
Cn1c(Cn2c(=O)sc3ccccc32)nnc1SC/C=C/c1ccccc1	5	0	-3	-2
CC(=O)c1ccc(NC(=O)c2noc3c2CCC3)cc1	80*	0	25	-3
COc1ccc(C(=O)N2CCN(C)CC2)cc1[N+](=O)[O-]	-3	0	7	1
Cc1ccc(-c2ncn(-c3ccc(Nc4nccc(-c5ccc(N)nc5)n4)cc3)n2)cn1	41*	5.4*	6	0
Cc1ccc(S(=O)(=O)c2c(O)cc(C)c(NS(=O)(=O)c3ccc(Br)cc3)c2C)cc1	1	0	63*	-1
COC(=O)C1=C(C)NC(C)=C(C#N)C1c1cccs1 (stereo not given)	35*!	0	-12	-1
N#Cc1cccc(S(=O)(=O)n2nc(-c3ccc(Cl)cc3)cc2N)c1	-2	1	15	1
CC(=O)Nc1ccc(C2=N/C(=C/c3ccc(OCc4ccccc4)cc3)C(=O)O2)cc1	43*	0	1	1
CC(=O)N1CCOc2cc(S(=O)(=O)N3CCC(C(N)=O)CC3)c(Cl)cc21	0	0	4	1
COc1ccc(OC)c(CN2CCN(CC3CC4C=CC3C4)CC2)c1 (stereo not given)	-6	0	35	0
CC(=O)Nc1ccc(S(=O)(=O)N2c3ccc(F)cc3CCC2C)cc1 (stereo not given)	46*	0	0	4
O=C1CCCN1CCCNc1nc(NCCCN2CCCC2=O)c2ncn(C3CCCCC3)c2n1	0	0	13	-1
Cn1nc(C(=O)OCc2ccc(Cl)cc2Cl)c2ccccc2c1=O	-7	0	12	1
O=C(OC[C@H]1O[C@H](OC(=O)c2cc(O)c(O)c(OC(=O)c3cc(O)c(O)c(O)c3)c2)[C@H](OC(=O)c2cc(O)c(O)c(OC(=O)c3cc(O)c(O)c(O)c3)c2)[C@@H](OC(=O)c2cc(O)c(O)c(OC(=O)c3cc(O)c(O)c(O)c3)c2)[C@@H]1OC(=O)c1cc(O)c(O)c(OC(=O)c2cc(O)c(O)c(O)c2)c1)c1cc(O)c(O)c(OC(=O)c2cc(O)c(O)c(O)c2)c1	4	0	112*	0
COC(=O)c1sc(NC(=O)c2cccc(F)c2)c(C(=O)OC)c1C	2	0	18	1
Cc1nc2ccc(C(=O)N/N=C/c3cc([N+](=O)[O-])ccc3O)cc2[nH]1	-20	1.9*	92*	1
CCOc1cc(C2C(C#N)=C(N)Oc3c2ccc2ccccc32)cc(Br)c1O (stereo not given)	65*	0	1	0
c1ccc(OCCNc2nc(Nc3ccncn3)nc3nc[nH]c23)cc1	12	33*	0	0
COc1ccc(OC)c(C2C=C(c3ccc(C)cc3)Nc3ncnn32)c1 (stereo not given)	66*	0	-1	-1
N#Cc1ccc(CSC2=Nc3ccccc3C3CC=NN23)cc1 (stereo not given)	-3	0	11	-1
CC(C)n1cnc2c(NC3CCN(Cc4ccccc4)CC3)nc(Nc3ccncn3)nc21	71*	0	15	-3
Cc1nc2ccc(Cl)cn2c1C(=O)NN=C1CCCCC1	11	0	0	0
CCN1CCC(Oc2ccc(-c3ccc(COC)cc3)cc2)CC1	-30	0	7	4
Cc1ccc(S(=O)(=O)Nc2ccccc2C(=O)Nc2nc(-c3ccc(Br)cc3)cs2)cc1	38*	0	-8	2
COc1cc(OC)cc(C(=O)NCC2CCCN(C(=O)CCSC)C2)c1 (stereo not given)	3	0	14	1
SMILES	TEAD-YAP inh	FBW7 act	MITF inh	GPR151 activ
COc1ccc(C2=CC(c3cccc(C)c3)n3ncnc3N2)cc1 (stereo not given)	46*	0	1	0
CCN1CCC(NCc2cc(NC(C)=O)cc(C(=O)N3CCc4ccccc4C3)c2)CC1	-6	0	-8	-1
O=C(COc1ccc(Cl)cc1Cl)Nc1cccc(O)c1	71*	0	15	-1
O=C(NCc1cccnc1)C1CCN(c2ccc(NC3CCN(Cc4ccccc4)CC3)nn2)CC1	12	0	-9	0
Cn1cccc1C(=O)NC(=O)COC(=O)c1cc(-c2ccco2)nc2ccccc12	-4	0	77*	3
CCOC(=O)N1CCC(N(CCN(C)C)C(=S)Nc2cccc(CC)c2)CC1	-8	0	-8	0
